RORgamma inh – blocks mouse ROR gamma transcriptional activity | P51450 | Drosophila S2 Gal4-RORgamma UAS-luciferase reporter, 20 h | Potency, µM (titrated, usually from 53.6 µM), for inactives: at the highest dose activity change, negative = inhibition, actives largely listed as inhibitors | actives 5.4% (n = 310,000) | AID 2551; further: on the % scale 0 is the no-effect control and ±100 the full control effect; nearly all actives have a fitted effect of over 60% in size
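Schneider cells (Drosophila), stable Gal4 DBD–ROR gamma + UAS-luc; 1 hr cmpd preincubation; Cu2+ induction 700 uM final; 20 hr ambient; luminescence.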
GLP1R cytotox – cytotoxic in the GLP-1 receptor inverse agonist counter-screen | HEK293 cAMP-luciferase reporter cells, luminescence, 24 h | Potency, µM (doses to about 38.3 µM), for inactives: at the top dose activity change, negative = inhibition, most hits filed as inhibitors | actives 0.13% (n = 410,000);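 further: loss of luciferase light is scored as toxicity; on the % scale 0 is the no-effect control and ±100 the full control effect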
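1536-well qHTS counterscreen of the MLSMR; 200 cells/uL, 12 h pre-incubation, 23 nL cpd, 24 h at 37 deg C 5% CO2, luciferase detection reagent, 12 min RT, luminescence. Inhibition = undesired.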
Gal4-VP16 FLuc – counter-screen for ROR gamma inhibitors: Gal4-VP16 reporter | Drosophila S2 Gal4-VP16 UAS-luciferase, luminescence, 20 h | Potency, µM (series often up to 53.6 µM), for the others: top-dose activity, negative = inhibition, most hits filed as inhibitors | actives 3.5% (n = 310,000);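 further: Gal4-VP16 expression switched on by copper sulfate through the metallothionein promoter; on the % scale 0 is the no-effect control and ±100 the full control effect; nearly all actives have a fitted effect of over 50% in size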
GLP1R ag – GLP-1 receptor (human) agonism. P43220. actives 0.007% (n = 380,000). HEK293 GLP-1R CRE-luciferase, luminescence, 4-6 h; cells express a hypersensitive GLP-1R form. Potency, µM (highest dose often 45.6 µM), for inactives: top-dose activation, actives largely listed as activators; further: % of control where 0% means no effect
Target sequence (P43220 whole entry, looked up): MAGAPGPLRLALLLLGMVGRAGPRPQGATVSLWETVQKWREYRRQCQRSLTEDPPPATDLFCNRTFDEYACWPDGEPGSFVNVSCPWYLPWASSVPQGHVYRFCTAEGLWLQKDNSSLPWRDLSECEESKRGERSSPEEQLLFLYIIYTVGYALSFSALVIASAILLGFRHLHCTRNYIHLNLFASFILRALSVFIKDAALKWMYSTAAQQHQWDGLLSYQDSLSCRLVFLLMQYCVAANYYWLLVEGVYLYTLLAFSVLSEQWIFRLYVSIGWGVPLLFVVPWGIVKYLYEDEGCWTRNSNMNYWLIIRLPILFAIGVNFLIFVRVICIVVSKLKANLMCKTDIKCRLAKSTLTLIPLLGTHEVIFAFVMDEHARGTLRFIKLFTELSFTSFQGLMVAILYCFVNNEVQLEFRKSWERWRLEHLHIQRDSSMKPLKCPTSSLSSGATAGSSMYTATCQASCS
GLP1R inv ag – inverse agonists of human GLP-1 receptor; P43220; HEK293 GLP-1R CRE-luciferase, luminescence, 24 h; GLP-1R form is constitutively active; Potency, µM (doses to about 38.3 µM), inactives show at the top dose activity change, negative = inhibition, usual class: inhibitors; actives 1.6% (n = 410,000); further: on the % scale 0 is the no-effect control and ±100 the full control effect; nearly all actives have a fitted effect of over 55% in size
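Inverse agonism was detected as reduced cAMP-driven luciferase luminescence after 24 h compound treatment. The cells were HEK293 clones expressing constitutively active human GLP-1R with the reporter. Reporter-only and GPR119 cell lines served as counterscreen controls.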
* marks the source's active call; other numbers are inactive results; i = inactive; ? = inconclusive; nt = no result given; [ ] = dose if it differs, or a comment. Only some compounds are listed: those with a hit (about 5.9% of all), similar ones and a draw of the others. The call rests on the fitted dose curve; in most records, active means well fitted curve in the direction sought with a large enough effect; inconclusive means small, poorly fitted or top-dose-only effect, or another doubt; inactive means no such curve, though single readings can be large; an effect the other way counts as inactive or inconclusive. Potency means the concentration at half of the fitted maximal effect.

SMILES	RORgamma inh	GLP1R cytotox	Gal4-VP16 FLuc	GLP1R ag	GLP1R inv ag
CC(C)Oc1ccc(CNC(=S)N/N=C/c2ccc([N+](=O)[O-])cc2)cc1	2.5µM*	-28%	3.2µM*	-3%	-15%
C(=N\NC(=Nc1ccccc1)c1ccccn1)/c1ccccn1	3.2µM*	-11%	3.2µM*	6%	?
Cc1cc(C)c2nc(N3CCCC(C(=O)NCc4ccccc4F)C3)sc2c1 (stereo unspecified)	nt	5%	nt	nt	28%
C/C(=N\Nc1nc2ccccc2s1)c1ccc(Br)s1	7.1µM*	?	?	13%	10µM*
CCC(O)(CC)C(=O)N/N=C/c1cc(Br)cc(Br)c1O	0.79µM*	-1%	3.2µM*	3%	?
COc1cccc(Oc2cn[nH]c2-c2ccc(OC)cc2O)c1	7.1µM*	-28%	13µM*	20%	?
CC12C=C(/C=C/c3ccc(C(F)(F)F)cc3)C(C)(C1)C(c1ccc(C(F)(F)F)cc1)CC2=O (stereo unspecified)	16%[10 µM]	nt	-7%[10 µM]	nt	nt
COC(=O)c1ccc(C2NC(=S)N(c3ccccc3)C(C)=C2C(=O)Nc2ccccc2OC)cc1 (stereo unspecified)	10µM*	-10%	?	-2%	2%
CC(=O)c1ccc(NC(=S)Nc2cccc3ccccc23)cc1	14µM*	1%	?	-1%	?
CN(C)CCCN(C(=O)c1ccc(C(=O)c2ccccc2)cc1)c1nc2ccc(F)cc2s1	7%	?	-24%	1%	?
CCn1c(/C=C/c2cc[n+](C)cc2)nc2ccccc21	-29%	i	2%	4%	4%
O=C(CSc1nc(=O)n(Cc2ccco2)c2c1CCC2)NCc1ccc(Cl)cc1	nt	2%	nt	nt	6%
CCCCC[C@H](O)/C=C/C=C\C/C=C\C/C=C\CCCC(=O)O	17%	nt	8%	nt	nt
O=C1CCCC2=C1Sc1ccc(Cl)cc1N2	11%	1%	0%	-7%	-12%
COc1ccccc1-c1nc2cc(Cl)ccc2c(=O)n1O	?	0%	2.5µM*	-1%	-2%
O=C(N/N=C/c1ccncc1)c1ccccc1[N+](=O)[O-]	-18%	14%	2%	0%	29%
COc1cccc(C(=O)Nc2ccc3nc(SCC(=O)N4CCc5ccccc54)sc3c2)c1	nt	3%	nt	nt	?
CC(C)(C)c1nc(SCC(=O)N2CCCC2)c2ccccc2n1	-18%	21%	-7%	3%	4%
CC(C)(C)C1CCc2onc(C(=O)Nc3cnn(Cc4ccc(F)cc4)c3)c2C1 (stereo unspecified)	?	8%	16µM*	-5%	2%
CC1CCN(S(=O)(=O)c2ccc3c(c2)c(=O)c(C(=O)NCCc2ccccc2)cn3C)CC1	nt	-8%	nt	nt	-8%
CC1CCc2c(cc(-c3ccccc3)n2-c2ccc(C(=O)NC(C)C)cc2)C1 (stereo unspecified)	nt	-28%	nt	nt	6.3µM*
COc1cccc(N/C(=N/C(=S)Nc2ccc(C)cc2C)Nc2nc(C)cc(C)n2)c1	1.3µM*	?	3.2µM*	18%	-23%
Cc1ccc(C)c(-n2c(Cc3cccs3)n[nH]c2=S)c1	7.1µM*	?	3.2µM*	7%	-29%
CC(C)(C)c1cc(/C=N/O)cc(C(C)(C)C)c1O	26%	-10%	5%	-8%	10µM*
CCOc1ccc(CC(=O)N2N=C(C)CC2(O)C(F)(F)F)cc1 (stereo unspecified)	1.6µM*	-3%	5µM*	0%	-26%
SMILES	RORgamma inh	GLP1R cytotox	Gal4-VP16 FLuc	GLP1R ag	GLP1R inv ag
CC(=NNC(=S)Nc1ccccc1)c1ccccn1	nt	-32%	nt	16%	-37%
S=C(NCCc1ccccc1)Nc1ccccc1N1CCOCC1	1%	?	?	24%	?
COc1ccc(-n2c(C(C)n3nc(C)c([N+](=O)[O-])c3C)n[nH]c2=S)cc1 (stereo unspecified)	5%	-4%	-16%	-1%	16%
COc1ccc(-c2nc(S(=O)(=O)c3ccc(C)cc3)c(NCc3ccccc3)o2)cc1	nt	-6%	nt	nt	?
CC(C)NC(=O)Nc1ccc2c(c1)C(=O)N([C@H](C)CO)C[C@H](C)[C@@H](CN(C)Cc1ccc3c(c1)OCO3)OCCCC[C@@H](C)O2	nt	1%	nt	10%	11%
CCc1nnc(NC(=O)CSc2nccn2Cc2ccc(F)cc2)s1	nt	1%	nt	-4%	7%
N#CCCCC#Cc1ccc2c(c1)COc1c3ccccc3nn1-2	nt	6%	nt	-4%	2.5µM*
CCN1CCN(CC(=O)Nc2sc3c(c2C#N)CCC(C)C3)CC1 (stereo unspecified)	?	-9%	4%	3%	2µM*
COc1ccc(-c2cc3nc(C4CCN(C(=O)OC(C)(C)C)CC4)c(C(=O)Nc4cc(Cl)cc(Cl)c4)cn3n2)cc1	nt	9%	nt	nt	10%
CCCCc1ccc(/C=C(\C#N)C(N)=S)s1	7.1µM*	?	?	12%	?
S=c1[nH]nc(Cc2sc(-c3ccccc3)nc2-c2ccccc2)o1	11µM*	-14%	?	-8%	?
CCCNC(=O)OC[C@@H]1O[C@H](CCO/N=C\C[C@H]2C=C[C@H](OC(C)=O)[C@@H](COC(C)=O)O2)C=C[C@@H]1Oc1ccc(OC)cc1	16%[10 µM]	nt	-2%[10 µM]	nt	nt
O=C1C(Nc2ccccc2)=C/C(=N/S(=O)(=O)c2cccs2)c2ccccc21	4.5µM*	4.5µM*	5µM*	-37%	i
O=C(Nc1nnc(C2=COCCO2)o1)c1cccc([N+](=O)[O-])c1	1µM*	16%	4µM*	-11%	24%
CC(OCc1ccccc1)C(NC(=O)OC(C)(C)C)C(=O)NC1COC2CC(n3cc(F)c(=O)[nH]c3=O)OC12 (stereo unspecified)	-25%	nt	0%	nt	nt
CC(C)(CCCCCCCCCCC(C)(C)CC(=O)O)CC(=O)O	-17%	nt	-10%	nt	nt
COc1ccc(-c2nc3n(c2C)Cc2ccccc2-3)cc1	11µM*	?	-13%	18%	?
COCCNC(=S)N/N=C(\C)c1ccc(OC)cc1	0.63µM*	?	1.3µM*	15%	?
CCOC(=O)c1c(C)n(-c2ccc(C)cc2)c2ccc(OCC(O)CN3CCN(C)CC3)cc12 (stereo unspecified)	?	?	?	17%	5µM*
Cc1ccc2c(c1)COc1c3ccc(C(=O)O)cc3nn1-2	2µM*	5%	5µM*	-9%	1.3µM*
CN(C)c1nccc(N(Cc2ccccc2)Cc2ccccc2)c1C#N	-3%	46%	-9%	-1%	11µM*
CCCOc1ccccc1/C=N/NC(=O)C1CC1	8.9µM*	-8%	-1%	4%	12%
COc1ccc2cc(CN(Cc3ccco3)Cc3nnnn3C3CCCCC3)c(=O)[nH]c2c1	26%	-23%	-8%	-1%	0%
CCCCOC(=O)c1ccc(NC(=S)NC(=O)c2c(Br)c(C)nn2C)cc1	16µM*	-8%	13µM*	-1%	15%
COc1ccccc1NC(=O)/C(C#N)=C/c1cccnc1	-30%	10%	-1%	2%	7%
S=c1[nH]nc(COc2ccccc2)n1/N=C/c1c(Cl)cccc1Cl	3.5µM*	7%	-29%	-5%	-5%
